Inconclusive results are not listed. Calls of active or inactive are those of the source. How the source made its calls: active means hit-call score of the fitted dose curve at least 0.9, where 1 is the maximum; inconclusive means response in the unintended direction; inactive means score below 0.9.

In the first test the target is AR (gene 367) (UniProt P10275). Briefly: ACEA_AR_agonist_80hr: ACEA Biosciences xCELLigence Real-Time Cell Analysis on Androgen Receptor Agonism for Proliferation (AID 2283783).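 Further: hits increase impedance growth signal above DMSO baseline.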 Here is the method: ACEA_AR_agonist is a cell-based, single-readout assay that uses 22Rv1, a human prostate cancer cell line, with measurements taken at 80 hours after chemical dosing in a 384-well plate, although TO5 and TO6 (mc0.srcf) used a 96-well plate. Differences in plate size can be ignored given data normalization.ACEA_AR_agonist_80hr is one of two assay component(s) measured or calculated from the ACEA_AR assay. It is designed to make measurements of real-time cell-growth kinetics, a form of growth reporter, as detected with electrical impedance signals by Real-Time Cell Electrode Sensor (RT-CES) technology.Data from the assay component ACEA_AR_agonist_80hr was analyzed in the positive analysis fitting direction relative to DMSO as the negative control and baseline of activity. Using a type of growth reporter, measures of the cells for gain-of-signal activity can be used to understand the signaling at the pathway-level as they relate to the geneAR Furthermore, this assay endpoint can be referred to as a primary readout, because this assay has produced multiple assay endpoints where this one serves a signaling function. To generalize the intended target to other relatable targets, this assay endpoint is annotated to the nuclear receptor intended target family, where the subfamily is steroidal.
Sequence of AR (gene 367) (P10275 whole entry, looked up): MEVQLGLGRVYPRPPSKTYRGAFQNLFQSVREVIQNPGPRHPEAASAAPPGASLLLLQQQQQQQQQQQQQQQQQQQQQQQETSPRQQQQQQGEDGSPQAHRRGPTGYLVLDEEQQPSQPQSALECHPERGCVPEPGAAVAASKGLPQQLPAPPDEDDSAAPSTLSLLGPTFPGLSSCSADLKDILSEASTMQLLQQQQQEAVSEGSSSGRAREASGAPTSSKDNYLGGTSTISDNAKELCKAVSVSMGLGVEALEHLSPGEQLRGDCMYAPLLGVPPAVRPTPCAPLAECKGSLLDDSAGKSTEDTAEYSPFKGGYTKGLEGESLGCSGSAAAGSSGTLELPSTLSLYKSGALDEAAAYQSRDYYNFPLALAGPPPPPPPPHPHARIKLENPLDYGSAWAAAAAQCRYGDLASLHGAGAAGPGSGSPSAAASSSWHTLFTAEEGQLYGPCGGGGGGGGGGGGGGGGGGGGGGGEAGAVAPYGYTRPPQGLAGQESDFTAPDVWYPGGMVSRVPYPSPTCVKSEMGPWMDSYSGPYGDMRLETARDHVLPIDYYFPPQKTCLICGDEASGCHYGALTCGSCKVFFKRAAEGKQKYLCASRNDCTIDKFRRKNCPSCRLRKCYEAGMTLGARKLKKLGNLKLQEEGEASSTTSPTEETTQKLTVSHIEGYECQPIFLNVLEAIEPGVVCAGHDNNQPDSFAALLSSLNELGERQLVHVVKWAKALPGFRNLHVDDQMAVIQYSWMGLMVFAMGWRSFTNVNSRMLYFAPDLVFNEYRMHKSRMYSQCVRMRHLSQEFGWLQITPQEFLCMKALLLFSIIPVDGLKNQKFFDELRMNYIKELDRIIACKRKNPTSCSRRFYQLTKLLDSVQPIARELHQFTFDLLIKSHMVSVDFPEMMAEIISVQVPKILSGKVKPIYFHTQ
The xCELLigence system Multi-E-Plate stations were used to measure the time-dependent response to chemicals. Each compound was tested in an eight-point, 1:4 serial dilution series starting at a maximum final concentration of 100 uM. A maximum starting concentration of 0.5% DMSO was present in the 100 uM chemical samples and was diluted along with the test article dilution series. The screen was performed in biological duplicate using two separate, 96-well, E-Plates 96 for each dilution series (n = 2). Positive controls (MG132 and testosterone) and a negative control (assay media) were tested in quadruplicate on each testing plate. […] Reference compounds were tested with 8 concentrations with 1:5 serial dilutions. All screening was carried out by ACEA Biosciences, Inc. (San Diego, CA). 22Rv1 cells purchased from ATCC were maintained in media supplemented with 10% fetal bovine serum (FBS). Before screening, 22Rv1 cells were preconditioned in assay medium. Cells were then detached and seeded in E-Plates 96 in assay medium. After overnight monitoring of growth once every hour, compounds were added to […] cells and remained in the medium until the end of the experiment. Cellular responses were then recorded once every 5 min for the first 5 h, and once every hour for an additional 100 h.
For `O=C(CCCCCCCCc1cccnc1)N1CCC(C=C(c2ccccc2)c2ccccc2)CC1`, the call was inactive.
The same measure, in the same setting: the entry for `CC(C)=CCC/C(C)=C\CO` is “inactive”.
What is called AC50 is the concentration at which the activity in the assay is half-maximal. With `O=C(O)c1cccc(N(Cc2cccnc2)c2ccc(OC(F)F)c(OC(F)F)c2)c1`, the AC50 is 10.5 µM (active).
As for `Oc1ccc2c(c1)-c1ccccc1C2`, the result was inactive.
With `CCCN(C1CCN(C(=O)C2CCNCC2)CC1)[C@@H]1CCc2ccc(OC)cc2C1`, the result was inactive.
Regarding `CN(C)c1ccc(N=NS(=O)(=O)O)cc1`, the AC50 is 10.7 µM (active).
With `C1N2CN3CN1CN(C2)C3`, the call was inactive.
On the same count and under the same terms, the entry for `Cc1ccc(N)cc1O` is “inactive”; for `CCCCC(CC)COC(=O)c1ccc(C(=O)OCC(CC)CCCC)cc1` (stereo unspecified) it is “inactive”.

Tested on in the next test: not listed separately
Put plainly: STM_H9_NormalizedViability: Cytotoxicity Assessment at 120 hours in the Stemina devTOX quickPredict H9 human embryonic stem cell (hESC)-based Assay (AID 2283784). In a few lines:
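Viability of the cell layer was taken from live-cell protease cleavage of a fluorogenic substrate after compound exposure of undifferentiated H9 stem cells, with replenishment each 24h. Fluorescence was normalized to vehicle (0.1% DMSO).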
In the case of `Cn1c(=O)cc(Oc2ccc(F)cc2F)c2cnc(NCC(C)(C)O)nc21`, the outcome was inactive.
Regarding `COc1ccc2sc(C(=O)Nc3nnn[nH]3)c(OC(C)C)c2c1`, the AC50 was 2.01 µM (active).
In the case of `O=c1[nH]c2ccc(S(=O)CCN3CCC(Cc4ccc(F)cc4)CC3)cc2o1` (stereo unspecified), the outcome was inactive.
Same read-out and setting: the entry for `CC(C)CCO` is “inactive”.
On the same count and under the same terms, as for `CC(C)CC(C)(O)C#CC(C)(O)CC(C)C` (stereo unspecified), the entry is “inactive”; as for `COCCOCCOCCOC`, “inactive”.
In the case of `NC(=O)NO`, the AC50 is 341 µM (active).
With `CC[C@H](C)C(=O)O[C@H]1C[C@@H](C)C=C2C=C[C@H](C)[C@H](CC[C@@H]3C[C@@H](O)CC(=O)O3)[C@H]21`, the outcome was inactive.
For the molecule `CN(C)c1ccc(N=NS(=O)(=O)O)cc1`, the AC50 was 21.1 µM (active).
On to `CCC(C)(C)C(=O)O[C@H]1C[C@@H](C)C=C2C=C[C@H](C)[C@H](CC[C@@H]3C[C@@H](O)CC(=O)O3)[C@H]21`, for which the result was inactive.
As to `On1ccccc1=S`, the half-maximal activity concentration (AC50) is 8.35 µM (active).
As for `Fc1ccccc1[C@@H](F)COC1CCC(Nc2ncnc3[nH]ncc23)CC1` (stereo partly specified), the result was inactive.
Regarding `CCOC(=O)c1ccc(C2CCC(NC[C@H](O)COc3ccc(O)c(NS(C)(=O)=O)c3)CC2)cc1` (stereo partly specified), the result was inactive.
As for `Cn1cnc([N+](=O)[O-])c1Sc1ncnc2nc[nH]c12`, the concentration at half-maximal activity (AC50) is 4.02 µM (active).
Still for that read-out and setting: the figure for `Nc1ccc(Nc2ccccc2)cc1` is 6.7 µM (active).
Take `CC[C@H]1CC[C@H](NCc2cc3c(cc2OC)[C@H]2C[C@H]2C(=O)N3C)[C@H](c2ccccc2)N1`: the AC50 is 9.43 µM (active).
Turning to `Nc1nc2ncc(CNc3ccc(C(=O)N[C@@H](CCC(=O)O)C(=O)O)cc3)nc2c(=O)[nH]1`, the result was inactive.
Still for that read-out and setting: the entry for `Cn1c(=O)c2c(ncn2C)n(C)c1=O` is “inactive”.
For the molecule `CC(C)c1cccc(C(C)C)c1N1C(=O)c2ccc(O)cc2C1=O`, the AC50 is 20.6 µM (active).
Take `O=c1n(CC2CO2)c(=O)n(CC2CO2)c(=O)n1CC1CO1` (stereo unspecified): the AC50 was 1.06 µM (active).
For the molecule `CC(C)=CCCC(C)=CC=O`, the result was inactive.
The same measure, in the same setting: the entry for `CCN(C(=O)c1cc(C)cc(OC[C@H](C)Nc2ccncc2)c1)C(C)C` is “inactive”.
For `COc1cccc(-c2ccc(/C=C\CN3CCCCCC3)cc2Cl)c1`, the AC50 was 1.1 µM (active).
`CNCc1ccc(NC(=O)c2c[nH]c3c2C(=O)CCC3)cc1`: the outcome was inactive.

Another test deals with AR (gene 367) (UniProt P10275). Briefly: ACEA_AR_antagonist_80hr: ACEA Biosciences xCELLigence Real-Time Cell Analysis on Androgen Receptor Antagonism for Proliferation (AID 2283787).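 Further: hits lower the impedance growth signal relative to DMSO.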 In a few lines:
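Measures real-time proliferation of 22Rv1 prostate cancer cells by electrode impedance at 80 hours after dosing. Test articles ran at eight concentrations (1:4 steps, top 100 uM final) in biological duplicate.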
As for `O=C(CCCCCCCCc1cccnc1)N1CCC(C=C(c2ccccc2)c2ccccc2)CC1`, the AC50 was 7.53 µM (active).
In the case of `Cc1ccc(O)cc1`, the molecule was called inactive.
Same read-out and setting: as for `CC1(C)C(=O)N(Br)C(=O)N1Br`, the entry is “inactive”.
Turning to `O=C(O)c1cccc(N(Cc2cccnc2)c2ccc(OC(F)F)c(OC(F)F)c2)c1`, the AC50 was 77.6 µM (active).
On to `Oc1ccc2c(c1)-c1ccccc1C2`, for which the AC50 is 50 µM (active).
Same read-out and setting: the figure for `CCCN(C1CCN(C(=O)C2CCNCC2)CC1)[C@@H]1CCc2ccc(OC)cc2C1` is 63.9 µM (active).
Consider `Fc1ccccc1[C@@H](F)COC1CCC(Nc2ncnc3[nH]ncc23)CC1` (stereo partly specified), for which the AC50 is 54 µM (active).
On to `CC(C)=CCCC(C)CCO` (stereo unspecified), for which the result was inactive.
On the same count and under the same terms, the entry for `Nc1nc2ncc(CNc3ccc(C(=O)N[C@@H](CCC(=O)O)C(=O)O)cc3)nc2c(=O)[nH]1` is “inactive”.
With `CCOc1cccc(-n2cc(C(=O)N3CCN(c4cc(C(=O)O)c5ccccc5c4)CC3)nc2-c2ccc(C)cc2)c1`, the AC50 was 12.5 µM (active).
With `CCCCCCc1ccc(O)cc1O`, the AC50 is 11 µM (active).
As for `Cc1ccc(N)cc1O`, the AC50 was 74.4 µM (active).
Consider `CCCCC(CC)COC(=O)c1ccc(C(=O)OCC(CC)CCCC)cc1` (stereo unspecified), for which the molecule was called inactive.

Values taken from PubChem BioAssay (EPA / NIEHS).
